In PubChem BioAssay (NCI):
This is part of a sample that, as a whole, favours compounds with a hit. Of some 79,000 tested, about 15% had one in any assay. Active and inactive are the calls of the source. Cut-off read from the data, not from the text of the source: active = growth inhibition above about 70%; inactive = the rest.

Assays:
[1] = NCI Yeast Anticancer Drug Screen. Data for the rad52 strain (AID 147);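 note: 0% = growth of vehicle-treated control cultures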; details: S. cerevisiae rad52 mutant growth inhibition, hits give high values
How it was run: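 Compounds are applied to a genetically defined yeast strain lacking normal DNA damage repair, and inhibition of growth is expressed relative to cultures given vehicle only.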

[2] = NCI Yeast Anticancer Drug Screen. Data for the wt1 strain (AID 149);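 note: 0% = growth of vehicle-treated wt1 cultures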; details: S. cerevisiae wt1 strain (SPY 50644) growth inhibition, hits give high values
How it was run: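 wt1 strain grown with compound or vehicle; inhibition taken from the growth difference.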

[3] = NCI Yeast Anticancer Drug Screen. Data for the rad50EPP+ strain (AID 151);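 note: 0% = growth of vehicle-treated control cultures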; details: S. cerevisiae rad50 mutant strain, hits give high values
How it was run: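 Compounds were applied to the rad50EPP+ yeast strain, which bears a defined DNA repair alteration, and growth inhibition was determined relative to vehicle-treated cultures.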

[4] = NCI Yeast Anticancer Drug Screen. Data for the mgt1 strain (AID 153); details: S. cerevisiae mgt1 mutant growth inhibition, hits give high values
How it was run: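 Strain: mgt1 yeast, one of a set carrying defined DNA damage repair or cell cycle control alterations. Compound-treated growth compared with vehicle.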

[5] = NCI Yeast Anticancer Drug Screen. Data for the rad50 strain (AID 155);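 note: 0% = growth of vehicle-only cultures of the same strain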; details: S. cerevisiae rad50 strain growth inhibition, hits give high values
How it was run: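 DNA repair mutant yeast, compound exposure, growth read-out; inhibition is taken relative to vehicle.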

[6] = NCI Yeast Anticancer Drug Screen. Data for the mec2-1 strain (AID 157); details: S. cerevisiae mec2-1 strain, hits give high values
How it was run: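 Strain: mec2-1 (DNA repair/cell cycle alteration). Compound exposure, then growth measured; inhibition expressed relative to vehicle.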

[7] = NCI Yeast Anticancer Drug Screen. Data for the rad14 strain (AID 159);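 note: 0% = growth of vehicle-treated control cultures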; details: S. cerevisiae rad14 strain growth inhibition, hits give high values
How it was run: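 DNA repair-defective yeast, compound-exposed; % growth inhibition derived by comparison with vehicle-treated controls.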

[8] = NCI Yeast Anticancer Drug Screen. Data for the sgs1 mgt1 strain (AID 161);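 note: 0% = growth of cultures given vehicle only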; details: S. cerevisiae sgs1 mgt1 strain, hits give high values
How it was run: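 Inhibition of yeast growth, normalised to vehicle-treated controls, is reported for a strain bearing genetic alterations in DNA damage repair.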

[9] = NCI Yeast Anticancer Drug Screen. Data for the CLN2oe strain (AID 163);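 note: 0% = growth of vehicle-only control cultures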; details: S. cerevisiae CLN2oe strain, hits give high values
How it was run: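 Growth of a genetically modified yeast strain is measured after compound exposure and compared with cultures given vehicle alone.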

[10] = NCI Yeast Anticancer Drug Screen. Data for the cln2 rad14 strain (AID 165);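 note: 0% = growth equal to vehicle treated cultures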; details: S. cerevisiae cln2 rad14 strain, hits give high values
How it was run: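 Compounds are applied to the cln2 rad14 yeast strain, and growth is then compared with that of vehicle-treated cultures to give inhibition.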

[11] = NCI Yeast Anticancer Drug Screen. Data for the bub3 strain (AID 167); details: S. cerevisiae bub3 mutant strain, hits give high values
How it was run: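 In this screen, a yeast mutant lacking normal mitotic checkpoint function is challenged with compound. Relative growth versus vehicle gives the inhibition value.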

[12] = NCI Yeast Anticancer Drug Screen. Data for the wt2 strain (AID 169);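 note: 0% = growth of vehicle-treated yeast cultures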; details: S. cerevisiae wt2 strain growth inhibition, hits give high values
How it was run: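 This strain belongs to a panel of yeast strains with defined genetic alterations in DNA damage repair or cell cycle control. Compounds are applied, and growth inhibition is measured against vehicle-treated cultures.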

[13] = NCI Yeast Anticancer Drug Screen. Data for the sgs1 strain (AID 173);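 note: 0% = growth of vehicle-only control cultures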; details: S. cerevisiae sgs1 mutant, hits give high values
How it was run: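 Growth of a yeast strain bearing a defined genetic alteration is measured after compound treatment. Inhibition is expressed relative to vehicle-only controls.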

[14] = NCI Yeast Anticancer Drug Screen. Data for the mlh1 rad18 strain (AID 175); details: S. cerevisiae mlh1 rad18 strain growth inhibition, hits give high values
How it was run: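 Read-out is yeast growth inhibition, calculated against vehicle-only controls. The compound was applied to a strain engineered with DNA damage repair alterations.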

[15] = NCI Yeast Anticancer Drug Screen. Data for the rad18 strain (AID 177); details: S. cerevisiae rad18 mutant growth inhibition, hits give high values
How it was run: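 Growth of the mutant yeast strain after compound exposure, normalised to vehicle-only cultures.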

[16] = NCI Yeast Anticancer Drug Screen. Data for the mlh1 strain (AID 171);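 note: 0% = growth of vehicle-treated control cultures of the same strain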; details: S. cerevisiae mlh1 strain growth inhibition, hits give high values
How it was run: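 Growth of the mutant yeast strain after compound exposure, expressed as inhibition relative to vehicle-only controls.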

[17] = at 5.0 µM (retest, dose inferred, filed as 0.5)
[18] = at 50.0 µM (retest, dose inferred, filed as 5.0)

Measured: growth inhibition

CN1CCN(C(=O)c2cccc3cccc(C(=O)O)c23)CC1
inactive: [1]; at 1.2 µM 11% | [1]; at 3.7 µM 10% | [1]; at 11.0 µM 7% | [1]; at 33.0 µM 38% | [2]; at 1.2 µM 6% | [2]; at 3.7 µM 9% | [2]; at 11.0 µM 11% | [2]; at 33.0 µM 12% | [2]; at 100.0 µM 33% | [3]; at 1.2 µM 15% | [3]; at 3.7 µM 12% | [3]; at 11.0 µM 10% | [3]; at 33.0 µM 36% | [4]; at 1.2 µM 4% | [4]; at 3.7 µM 12% | [4]; at 11.0 µM 11% | [4]; at 33.0 µM 23% | [5]; at 1.2 µM 9% | [5]; at 3.7 µM 9% | [5]; [17] -12% | [5]; at 11.0 µM 8% | [5]; at 33.0 µM 61% | [6]; at 1.2 µM 10% | [6]; at 3.7 µM 12% | [6]; [17] -19% | [6]; at 11.0 µM 13% | [6]; at 33.0 µM 23% | [6]; [18] 1% | [7]; at 1.2 µM 12% | [7]; at 3.7 µM 11% | [7]; at 11.0 µM 14% | [7]; at 33.0 µM 32% | [8]; [17] -14% | [9]; at 1.2 µM 13% | [9]; at 3.7 µM 15% | [9]; at 11.0 µM 14% | [9]; at 33.0 µM 32% | [10]; [17] -10% | [10]; [18] 6% | [10]; at 50.0 µM 38.6% | [11]; at 1.2 µM 12% | [11]; at 3.7 µM 15% | [11]; [17] 25% | [11]; at 11.0 µM 16% | [11]; at 33.0 µM 33% | [11]; at 50.0 µM 51.8% | [12]; at 1.2 µM -6% | [12]; at 3.7 µM -4% | [12]; at 11.0 µM -7% | [12]; at 33.0 µM -8% | [13]; at 1.2 µM -14% | [13]; at 3.7 µM -21% | [13]; at 11.0 µM -13% | [13]; at 33.0 µM 16% | [14]; [17] -30% | [14]; at 50.0 µM 9.9% | [15]; at 1.2 µM 11% | [15]; at 3.7 µM 11% | [15]; at 11.0 µM 13% | [15]; at 33.0 µM 33%
active: [1]; at 100.0 µM 97% | [3]; at 100.0 µM 72% | [4]; at 100.0 µM 99% | [5]; [18] 84% | [5]; at 50.0 µM 85% | [5]; at 100.0 µM 99% | [6]; at 50.0 µM 97.7% | [6]; at 100.0 µM 99% | [7]; at 100.0 µM 98% | [8]; [18] 88% | [8]; at 50.0 µM 77.6% | [9]; at 100.0 µM 97% | [11]; [18] 89% | [11]; at 100.0 µM 97% | [12]; at 100.0 µM 98% | [13]; at 100.0 µM 100% | [14]; [18] 99% | [15]; at 100.0 µM 99%

CCCCCCCN(CCCCCCC)CC(=O)c1ccc2cc(Cl)c3ccccc3c2c1
active: [1]; at 11.0 µM 98% | [1]; at 33.0 µM 96% | [1]; at 100.0 µM 92% | [2]; at 11.0 µM 97% | [2]; at 33.0 µM 97% | [2]; at 100.0 µM 92% | [3]; at 100.0 µM 94% | [4]; at 11.0 µM 98% | [4]; at 33.0 µM 98% | [4]; at 100.0 µM 95% | [5]; at 11.0 µM 98% | [5]; at 33.0 µM 97% | [5]; [18] 93% | [5]; at 50.0 µM 99.3% | [5]; at 100.0 µM 92% | [6]; at 11.0 µM 78% | [6]; at 33.0 µM 98% | [6]; [18] 96% | [6]; at 50.0 µM 99.4% | [6]; at 100.0 µM 96% | [7]; at 11.0 µM 98% | [7]; at 33.0 µM 97% | [7]; at 100.0 µM 95% | [8]; [18] 96% | [8]; at 50.0 µM 99.2% | [9]; at 11.0 µM 98% | [9]; at 33.0 µM 97% | [9]; at 100.0 µM 92% | [10]; [18] 93% | [10]; at 50.0 µM 98.5% | [11]; at 11.0 µM 98% | [11]; at 33.0 µM 97% | [11]; [18] 95% | [11]; at 50.0 µM 98.2% | [11]; at 100.0 µM 94% | [16]; at 11.0 µM 98% | [16]; at 33.0 µM 97% | [16]; at 100.0 µM 93% | [13]; at 11.0 µM 98% | [13]; at 33.0 µM 97% | [13]; at 100.0 µM 93% | [14]; [18] 94% | [14]; at 50.0 µM 99.5% | [15]; at 11.0 µM 98% | [15]; at 33.0 µM 97% | [15]; at 100.0 µM 93%
inactive: [1]; at 1.2 µM 3% | [1]; at 3.7 µM 19% | [2]; at 1.2 µM -7% | [2]; at 3.7 µM 18% | [3]; at 1.2 µM -5% | [3]; at 3.7 µM 0% | [3]; at 11.0 µM 29% | [3]; at 33.0 µM 58% | [4]; at 1.2 µM 5% | [4]; at 3.7 µM 19% | [5]; at 1.2 µM 2% | [5]; at 3.7 µM 28% | [5]; [17] 39% | [6]; at 1.2 µM 1% | [6]; at 3.7 µM 0% | [6]; [17] 26% | [7]; at 1.2 µM 36% | [7]; at 3.7 µM 50% | [8]; [17] 60% | [9]; at 1.2 µM 1% | [9]; at 3.7 µM 22% | [10]; [17] 14% | [11]; at 1.2 µM 9% | [11]; at 3.7 µM 24% | [11]; [17] 26% | [16]; at 1.2 µM -9% | [16]; at 3.7 µM 40% | [13]; at 1.2 µM 5% | [13]; at 3.7 µM 26% | [14]; [17] 25% | [15]; at 1.2 µM -9% | [15]; at 3.7 µM 19%
